Only some compounds are listed: those with a hit (about 19% of all), similar ones and a draw of the others.
TDP1 cell CPT: DT40-hTDP1 cell growth loss with CPT. chicken DT40 Tdp1-/-;hTDP1 cells + 20 nM CPT, ATP luminescence, 48 h. 420,000 tested, 12% active. Potency, µM (titrated, usually from 46.2 µM), for inactives: top-dose activity change, negative = growth inhibition, most hits filed as inhibitors. AID 686979; further: potency means the concentration at half of the fitted maximal effect; nearly all actives have a fitted effect of over 55% in size
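Cell growth measured by CellTiter-Glo luminescence after a minimum 48 h, 37 C compound exposure with 20 nM CPT in Tdp1-knockout DT40 cells stably expressing hTDP1, seeded 400/well; qHTS titration format.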
HT1080NT lethal: kills 2HG-producing HT-1080-NT fibrosarcoma cells | HT-1080-NT fibrosarcoma viability, CellTiter-Glo ATP luminescence, 48 h | Potency, µM (series often up to 46.1 µM), inactives show at the highest dose activity, negative = less viability, actives largely listed as cytotoxic | 360,000 tested, 1.6% active;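 further: NT is the 2HG producing partner of a matched IDH1 knockdown line; potency means the concentration at half of the fitted maximal effect; 0% = DMSO-treated cells and -100% = media-only wells without cells; nearly all actives have a fitted effect of over 55% in size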
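Viability of the 2HG-overproducing fibrosarcoma line after 48 hours of compound exposure at 37 degrees C was determined by luminescence with CellTiter-Glo, and concentration-effect curves were then fitted and categorized.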
DT40 TDP1 no CPT: qHTS for Inhibitors of human tyrosyl-DNA phosphodiesterase 1 (TDP1): qHTS in cells in absence of CPT; DT40 Tdp1-/- hTDP1 cells, no CPT, ATP luminescence, 48 h; Potency, µM (highest dose often 46.2 µM), for the others: at the highest dose activity change, negative = growth inhibition, usual class: inhibitors; 420,000 tested, 15% active; further: potency means the concentration at half of the fitted maximal effect; nearly all actives have a fitted effect of over 55% in size
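Growth of hTDP1-complemented DT40 Tdp1-knockout cells is measured by ATP luminescence after at least 48 hr compound exposure at 37 °C, with DMSO substituting for the 20 nM CPT used in the parallel screen.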
IL-1B inflam inh: inhibitors of inflammasome signaling (IL-1 beta secretion). THP-1 LPS/ATP IL-1B secretion, AlphaLISA, 16 h; hits give low values. activity change, % at 57.5 µM. 360,000 tested, 4.7% active; in the data active means activity change below about -50%; inconclusive means mostly about -30% to -49%
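Secreted IL-1B measured by AlphaLISA bead assay after 16 h compound exposure of THP-1 cells; compounds (final up to 57.5 uM) added 1 h before LPS (250 ng/mL) and ATP (1.25 mM) stimulation; lower signal means less secretion.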
HT1080 IDH1KD tx: HT-1080 IDH1 knockdown cell toxicity (counter line). Potency, µM (highest dose often 46.1 µM), inactives show at the top dose activity, negative = toxicity, usual class: cytotoxic. 360,000 tested, 2% active. HT-1080 IDH1 knockdown viability, ATP luminescence, 48 h. AID 686971;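 further: potency means the concentration at half of the fitted maximal effect; 0% = DMSO wells and -100% = cell-free medium wells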
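Luminescent ATP read-out (CellTiter-Glo, 10 min at room temperature) after 48 h compound exposure at 37 °C gave viability of IDH1-knockdown HT-1080 cells. Activity was normalised to DMSO and cell-free wells, then fitted as concentration-response curves.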
An asterisk follows results filed as active; i = inactive; u = inconclusive; x = no result shown; [ ] = dose if it differs, or a comment. Unless noted, the call rests on the fitted dose curve; in most records, active means well fitted curve in the direction sought with a large enough effect; inconclusive means small, poorly fitted or top-dose-only effect, or another doubt; inactive means no such curve, though single readings can be large; an effect the other way counts as inactive or inconclusive. Unless noted, on the % scale 0 is the no-effect control and ±100 the full control effect.

SMILES | TDP1 cell CPT | HT1080NT lethal | DT40 TDP1 no CPT | IL-1B inflam inh | HT1080 IDH1KD tx
CCc1nc2nc(C)cc(Nc3ccc(Br)cc3F)n2n1 | 16µM* | x | u | x | x
CCN(CC)S(=O)(=O)c1cc(NS(=O)(=O)c2ccccc2)ccc1C | 16µM* | 0% | -28% | 16 | -1%
CCOC1=C2CN(S(=O)(=O)c3ccc(C)cc3)C(c3cccc(Cl)c3)CC2NC(c2ccccc2)C1 (stereo not drawn) | 18µM* | 0% | u | -15 | 0%
CCCn1c(NCc2ccco2)nc2ccccc21 | 10% | 1% | 0% | -9 | -22%
Cc1ccc2c(c1)CN(CCNC(=O)c1cccc(Cn3cccn3)c1)CC(C)O2 (stereo not drawn) | 4%[9.04 µM] | x | -1% | x | x
CCCCC(=O)N(C)c1c(C)nc2ccc(C(=O)N3CCN(C(=O)c4ccco4)CC3)cn12 | -23% | 3% | -13% | -54* | 2%
CC1CCCN(C(=O)c2ccc3c(=O)n(C4CCCC4)c(=S)[nH]c3c2)C1 (stereo not drawn) | 21µM* | -2% | u | -16 | 1%
Cc1ccccc1CS(=O)(=O)c1ncc(Cl)c(C(=O)Nc2nnc(C(C)C)s2)n1 | 8.2µM* | x | 10µM* | x | x
O=c1ccc(-c2ccc(S(=O)(=O)NCC3CCN(Cc4ccccc4F)CC3)s2)n[nH]1 | 10% | 0% | 18% | -6 | 3%
COC(=O)c1ccc(NC(=O)Nc2ccc(F)cc2)cc1 | 18µM* | -20% | 13µM* | u | -26%
O=C(CN(C(=O)c1csnn1)c1ccc(F)cc1)NCCc1ccccc1 | -5% | 15% | -10% | -8 | 8%
CC(NC(=O)/C(C#N)=C/c1ccc(N2CCOCC2)cc1)c1ccccc1 (stereo not drawn) | 13µM* | 3% | 9.2µM* | u | -17%
CCC(C(=O)Nc1ccccc1F)n1nc(C)c2c(C)n(-c3ccccc3)nc2c1=O (stereo not drawn) | u | -9% | u | -22 | -14%
Cc1ccc(/C=c2\sc3nc(-c4cccnc4)nn3c2=O)cc1 | u | -1% | 29µM* | 0 | -1%
Cc1cc(-c2ccc(C)c(S(=O)(=O)NCc3cccs3)c2)on1 | 12µM* | x | 15µM* | x | x
CCC(C)Oc1ccccc1C1CC(=O)NC2=C1C(=O)CCC2 (stereo not drawn) | 26µM* | u | u | 61 | u
Cc1ccccc1NC(=O)CSc1nc(-c2ccccc2C)nc2cc(=O)[nH]n12 | -10% | x | u | x | x
O=[N+]([O-])c1nn(-c2ccc(Cl)cc2)n(O)c1=NCc1ccccc1Cl | -18% | 0% | u | -4 | -10%
O=C(c1cccs1)N1C[C@@H](n2cc(-c3ccc(F)cc3)nn2)[C@H](O)C[C@@H]1c1ccc(Cl)cc1 | 13µM* | -5% | 23µM* | -16 | -15%
Cc1nc(Sc2ccccc2)c(C#N)c(C)c1[N+](=O)[O-] | u | -28% | 16µM* | x | u
CCN1CCN(c2ncc(C(=O)Nc3c(F)cc(F)cc3Br)c3ccccc23)CC1 | 14µM* | u | 16µM* | -12 | u
C=CCn1c(SCCN2CCCC2)nc2c([nH]c3ccccc32)c1=O | 11% | 3% | -51% | 0 | 8%
COc1cc(C(c2c(C)[nH][nH]c2=O)c2c(C)[nH][nH]c2=O)ccc1OCc1ccc([N+](=O)[O-])cc1 | u | 0% | u | -28 | 13%
CC(=O)c1cccc(NC(=O)C2Cc3c(-c4ccccc4Oc4ccccc4)ccnc3O2)c1 (stereo not drawn) | 18µM* | u | 16µM* | u | u
CC(OC(=O)C1=COCCO1)C(=O)Nc1cc(S(=O)(=O)N2CCCCC2)ccc1Cl (stereo not drawn) | u | -5% | u | -14 | -2%
SMILES | TDP1 cell CPT | HT1080NT lethal | DT40 TDP1 no CPT | IL-1B inflam inh | HT1080 IDH1KD tx
CCCCn1c(N)c(N(CC)C(=O)CSc2nnnn2-c2cc(C)ccc2C)c(=O)[nH]c1=O | 4% | -2% | -14% | -14 | 1%
O=C(CS(=O)(=O)c1ccc(Cl)cc1)NCc1ccccc1 | 8% | 0% | -13% | -3 | 12%
OCCCNc1c2c(nc3cc(-c4ccc(Cl)cc4)nn13)CCC2 | -30% | 10% | u | u | 2%
Cc1ccc(CNC(=O)c2sc3ncnc(N(C)C4CCCCC4)c3c2C)cc1 | u | x | 26µM* | x | x
CCc1nc2ccc(C(=O)Nc3cccc(OCC(=O)N(C)C)c3)cn2c1N(C=O)Cc1ccc(OC)cc1 | u | u | u | -7 | 1%
COC(=O)c1ccc2c(=O)n(Cc3ccc(C(=O)NC4CCCC4)cc3)c(=S)[nH]c2c1 | u | 5% | u | 17 | 2%
O=C1CN(c2ccc(Cl)cc2)C2(CCCCC2)S1 | 29µM* | 1% | u | 3 | 6%
CCn1c2ccccc2c2nnc(SCN3C(=O)c4ccccc4C3=O)nc21 | 9% | 1% | -9% | 18 | 1%
COc1ccc(-c2nn(-c3ccccc3)cc2/C=N/NC(=S)NC(C)C)cc1OC | 23µM* | 3% | 18µM* | u | -7%
COc1cccc(C(=O)NC2CC(C)(C)Cc3c2cnn3-c2cccc(F)c2)c1OC (stereo not drawn) | 23µM* | -14% | 18µM* | i | -17%
Cc1nc2c(-c3ccccc3)c(C)nn2c(C)c1CCC(=O)N1CCN(c2ccccc2)CC1 | -3% | x | u | x | x
CCc1ccccc1NC(=O)CN1CCN(CC(=O)Nc2cc(C)ccc2OC)CC1 | u | 3% | 6.5µM* | -2 | -7%
CCn1cc(Cl)c(C(=O)N2N=C3/C(=C/c4cccs4)CCCC3C2c2cccs2)n1 (stereo not drawn) | 18µM* | u | u | u | -29%
CCCCn1c(=O)n(CC(=O)Nc2ccc(OC)c(Cl)c2)c(=O)c2c1nc(CO)n2CCC | -23% | -12% | u | -6 | -10%
CC(C)(c1ccccc1)c1ccc(OCc2ccc(C(=O)O)o2)cc1 | -13% | -3% | -9% | 5 | 0%
Cc1nc2ccc(NS(=O)(=O)c3c(F)cccc3F)cc2s1 | 16µM* | u | 16µM* | 6 | -3%
CCN1c2ccccc2-c2nc3ccccc3n2C1c1ccncc1 (stereo not drawn) | u | -8% | u | -8 | -6%
O=C(O)CN1C(=O)S/C(=C\c2cccnc2)C1=O | -2% | 2% | -2% | 13 | 1%
CN(C)C(=O)c1ccc(N=Nc2c(O)c3ccccc3[nH]c2=O)cc1 | 21µM* | 5.8µM* | 21µM* | -22 | 6.5µM*
COc1ccccc1C1C(C(C)=O)=C(C)N=c2s/c(=C\c3cc(OC)c(OC)c(OC)c3)c(=O)n21 (stereo not drawn) | 16µM* | -7% | 21µM* | 9 | -7%
COc1ccc(-n2ncc(Cl)c(Cl)c2=O)cc1 | 4.1µM* | 4.6µM* | 2.9µM* | -107* | 8.2µM*

Source: PubChem (National Center for Advancing Translational Sciences (NCATS))
